Source: PubChem BioAssay
Most compounds without a hit are left out; they make up all but 3.2% or so of the library.
Y pestis TopoI – inhibitors of Yersinia pestis topoisomerase I; AID 504884; Y. pestis Topo-I cleavage product accumulation, plate reader; activity, % at 10 µM; hit rate 0.064% among 360,000; in the data active = activity above about 50%, passing the limit was not always enough
Mtb FBA inh – Mtb fructose-bisphosphate aldolase inhibition; P9WQA3; purified M. tuberculosis FBA, fluorescence read-out; inhibition, % at 1 µM; hit rate 2.3% among 360,000; AID 588726; in the data active = inhibition above about 27%;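 also: 0% = vehicle and 100% = reference inhibitor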
GDH-TPI counter – counter-screen for M. tuberculosis FBA inhibitors: GDH-TPI coupled enzymes. hit rate 1.2% among 360,000. GDH-TPI coupled enzyme counterscreen, NADH absorbance. inhibition, % at 4.8 µM; in the data active = inhibition above about 30%;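 also: 0% = DMSO wells and 100% = wells lacking the enzyme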
PrPC TRFRET – cell surface PrPC inhibition, primary TR-FRET screen; P04156; TR-FRET read-out; inhibition, % at 13.8 µM; hit rate 0.43% among 370,000; in the data active = inhibition above about 24%; also: 0% = median of the test wells and 100% = reference compound wells
TcdB GH inh – blocks C. difficile toxin B glycohydrolase activity | P18177 | TcdB glycohydrolase enzymatic assay, plate reader | inhibition, % at 9.99 µM | hit rate 0.24% among 350,000 | AID 652162; in the data active = inhibition above about 10%
Active calls of the source: *.

Results for Oc1ccccc1C=Nc1ccccc1-c1nc2ccccc2[nH]1 ?
Y pestis TopoI: -5.6; Mtb FBA inh: 128.1*; GDH-TPI counter: 17.8; PrPC TRFRET: 7.8

How did COc1ccc(N2CCN(C(=O)C3CCN(S(=O)(=O)c4c(C)noc4/C=C/N(C)C)CC3)CC2)cc1 do in these assays?
Y pestis TopoI: 4.7; Mtb FBA inh: -1.2; GDH-TPI counter: 43.6*; PrPC TRFRET: -3.5; TcdB GH inh: -1.3

How did Nc1c(C(=O)NCc2ccco2)c2nc3ccccc3nc2n1CCc1ccccc1F do in these assays?
Y pestis TopoI: 3.9; Mtb FBA inh: 70.3*; GDH-TPI counter: 7.5; PrPC TRFRET: -6.0

Results for Cc1cc(OCC(=O)NC2CCS(=O)(=O)C2)c2c3c(c(=O)oc2c1)CCC3 (stereo unspecified) ?
Y pestis TopoI: -7.3; Mtb FBA inh: 22.9; GDH-TPI counter: 3.4; PrPC TRFRET: 0.9

What do the screens show for `Cc1cccc(NC(=O)C2=C(O)c3ccccc3N(C)S2(=O)=O)c1`?
Y pestis TopoI: 2.9; Mtb FBA inh: 0.2; GDH-TPI counter: 12.7; PrPC TRFRET: 5.4

What do the screens show for `COc1cc(/C=C(\C#N)C(=O)Nc2ccc3c(c2)OCCO3)ccc1O`?
Y pestis TopoI: -11.6; Mtb FBA inh: -29.7; GDH-TPI counter: 0.0; PrPC TRFRET: 5.8; TcdB GH inh: 15.1*

Results for O=C(COc1ccccc1Br)c1ccc(O)cc1O ?
Y pestis TopoI: -3.1; Mtb FBA inh: -0.6; GDH-TPI counter: 44.3*; PrPC TRFRET: -11.4; TcdB GH inh: -1.0

What do the screens show for `Oc1ccc(/C=N/N=C/c2ccc(O)cc2)cc1`?
Y pestis TopoI: 2.2; Mtb FBA inh: 0.1; GDH-TPI counter: 31.2*; PrPC TRFRET: 1.1; TcdB GH inh: 1.9

Results for CCCC#Cc1cnc2c(c1)C(=O)N([C@H](C)CO)C[C@H](C)[C@@H](CN(C)C(=O)c1ccc3c(c1)OCO3)O2 ?
TcdB GH inh: 0.5

What do the screens show for `O=C(NCC1CCCO1)c1cc(-c2ccco2)nc2ccccc12` (stereo unspecified)?
Y pestis TopoI: 4.2; Mtb FBA inh: 183.1*; GDH-TPI counter: 27.6; PrPC TRFRET: -13.7; TcdB GH inh: 0.4

How did CCCOc1cccc(-c2nnc(NC(=O)c3ccco3)s2)c1 do in these assays?
Y pestis TopoI: -1.0; Mtb FBA inh: 9.8; GDH-TPI counter: 49.1*; PrPC TRFRET: 6.6; TcdB GH inh: -0.5

What do the screens show for `CCCc1cc(=O)oc2cc(C)cc(O)c12`?
Y pestis TopoI: -1.7; Mtb FBA inh: 1.4; GDH-TPI counter: 5.3; PrPC TRFRET: 6.4

How did C[C@@H]1CN([C@@H](C)CO)C(=O)c2cc(N(C)C)ccc2O[C@H]1CN(C)Cc1ccc2c(c1)OCO2 do in these assays?
TcdB GH inh: -1.2

What do the screens show for `c1ccc(C2=NN(c3ccccc3)C(c3ccco3)C2)cc1` (stereo unspecified)?
Y pestis TopoI: 0.8; Mtb FBA inh: 126.0*; GDH-TPI counter: 8.0; PrPC TRFRET: -1.8; TcdB GH inh: 0.7

Results for O=C(C[C@@H]1CC[C@H](NS(=O)(=O)c2ccccc2)[C@H](CO)O1)NCc1ccccc1F ?
TcdB GH inh: -0.3

Results for Cc1cc2cc3c(C)cc(=O)oc3c(C)c2o1 ?
Y pestis TopoI: 0.1; Mtb FBA inh: 5.8; GDH-TPI counter: -1.4; PrPC TRFRET: -1.2; TcdB GH inh: 1.1

Results for CC(Oc1ccc2ccc(=O)oc2c1)C(=O)NC1CCN(Cc2ccccc2)CC1 (stereo unspecified) ?
Y pestis TopoI: 0.8; Mtb FBA inh: 22.9; GDH-TPI counter: 20.0; PrPC TRFRET: -4.6; TcdB GH inh: 0.4

What do the screens show for `Cc1ccc(-n2ccc(=O)c(C(=O)Nc3ccc(S(=O)(=O)Nc4nccc(C)n4)cc3)n2)cc1`?
Y pestis TopoI: 7.8; Mtb FBA inh: -3.8; GDH-TPI counter: 35.3*; PrPC TRFRET: -6.9; TcdB GH inh: 2.1

What do the screens show for `Cc1c(N2C(=O)CS/C2=N\N=C\c2ccccc2O)c(=O)n(-c2ccccc2)n1C`?
Y pestis TopoI: -0.2; Mtb FBA inh: -0.9; GDH-TPI counter: 31.6*; PrPC TRFRET: -12.0; TcdB GH inh: 0.1

What do the screens show for `Cc1c(CC(=O)NCC(=O)O)c(=O)oc2cc3c(cc12)CCC(C)(C)O3`?
Y pestis TopoI: -3.8; Mtb FBA inh: active; GDH-TPI counter: 30.1; PrPC TRFRET: 7.3; TcdB GH inh: 0.6

How did Cc1ccc(C)n1-c1nccc(-c2ccco2)n1 do in these assays?
Y pestis TopoI: -1.8; Mtb FBA inh: 158.4*; GDH-TPI counter: 5.7; PrPC TRFRET: -1.0; TcdB GH inh: 0.8

What do the screens show for `CC(=O)N(C)C[C@@H]1Oc2ncc(C#Cc3cccnc3)cc2C(=O)N([C@@H](C)CO)C[C@@H]1C`?
TcdB GH inh: -0.1

What do the screens show for `Cc1cccn2c(=O)c3cc(C#N)c(=NC(=O)c4ccncc4)n(CCCOC(C)C)c3nc12`?
Y pestis TopoI: -0.5; Mtb FBA inh: 10.6; GDH-TPI counter: 4.7; PrPC TRFRET: 0.1

Results for COc1ccc2cc3cc(C(=O)NCc4ccco4)oc3nc2c1 ?
Y pestis TopoI: -5.5; Mtb FBA inh: 140.3*; GDH-TPI counter: 20.2; PrPC TRFRET: -7.7

How did O=C(O)c1ccc(N/N=C/c2cn(Cc3ccccc3F)c3ccccc23)cc1 do in these assays?
Y pestis TopoI: -13.2; Mtb FBA inh: 11.1; GDH-TPI counter: 42.0*; PrPC TRFRET: 5.7; TcdB GH inh: 0.4

What do the screens show for `C/C=C/c1ccc2c(c1)O[C@H](CN(C)C(=O)c1cccc(F)c1)[C@@H](C)CN([C@@H](C)CO)S2(=O)=O`?
TcdB GH inh: 2.0

How did Cc1cc(C(=O)Nc2nnc(-c3ccccc3)s2)no1 do in these assays?
Y pestis TopoI: 3.3; Mtb FBA inh: -3.3; GDH-TPI counter: 32.3*; PrPC TRFRET: -4.9

What do the screens show for `COc1ccc(-c2cc3ccc(OCc4nn[nH]n4)cc3oc2=O)cc1OC`?
Y pestis TopoI: 6.2; Mtb FBA inh: 10.7; GDH-TPI counter: 42.2*; PrPC TRFRET: -40.3

What do the screens show for `Cc1ccc2[nH]cc(C(=O)NCc3cccs3)c(=O)c2c1`?
Y pestis TopoI: 1.1; Mtb FBA inh: 0.2; GDH-TPI counter: -4.1; PrPC TRFRET: 7.7; TcdB GH inh: 0.6

What do the screens show for `NC(=O)c1ccc(NC(=O)CSc2nnc(C3CC3)n2C2CC2)cc1`?
Y pestis TopoI: -4.1; Mtb FBA inh: -0.5; GDH-TPI counter: 2.2; PrPC TRFRET: 1.0; TcdB GH inh: 12.1*

How did NS(=O)(=O)c1ccc(Oc2ccc(S(N)(=O)=O)cc2)cc1 do in these assays?
Y pestis TopoI: -2.5; Mtb FBA inh: -1.3; GDH-TPI counter: -2.5; PrPC TRFRET: 4.9; TcdB GH inh: 1.0

What do the screens show for `Cc1ccc(/C=C(\C#N)C(=O)NCC2CCCO2)o1` (stereo unspecified)?
Y pestis TopoI: -1.4; Mtb FBA inh: 2.0; GDH-TPI counter: 22.4; PrPC TRFRET: -8.3; TcdB GH inh: 1.7

How did Cc1noc(C)c1NC(=O)N(C)C[C@H]1Oc2c(NS(=O)(=O)c3ccc(Cl)cc3)cccc2C(=O)N([C@H](C)CO)C[C@@H]1C do in these assays?
TcdB GH inh: -0.2

What do the screens show for `C[C@@H]1CN([C@@H](C)CO)S(=O)(=O)c2ccc(C#CCN(C)C)cc2O[C@H]1CN(C)C`?
TcdB GH inh: 0.6

What do the screens show for `C[C@@H]1CCCCO[C@@H](CN(C)S(=O)(=O)c2cccs2)[C@@H](C)CN([C@H](C)CO)C(=O)c2cc(N(C)C)ccc2O1`?
TcdB GH inh: -4.4

How did O=C(C[C@H]1CC[C@@H]2[C@H](COC[C@H](O)CN2CC2CCOCC2)O1)N1CCOCC1 do in these assays?
TcdB GH inh: -4.1
